Rab9 prom act: qHTS Assay for Rab9 Promoter Activators; Huh7 Rab9 promoter-luciferase reporter, luminescence, 24 h; Potency, µM (series often up to 9.22 µM), hits mostly activators; actives 2.8% (n = 320,000); AID 485297, 2010; further: nearly all actives have a fitted effect of over 60% in size
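Huh7 reporter line, Rab9 promoter upstream of luciferase. Compound exposure 24 h at 37 °C in reduced-serum medium with 10% FBS. Read-out: luminescence.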
ELG1 genotoxic: qHTS screen for small molecules that induce genotoxicity in human embryonic kidney (HEK293T) cells expressing luciferase-tagged ELG1; HEK293T ELG1-luciferase reporter, luminescence, 16 h; Potency, µM (titrated, usually from 46 µM), hits mostly activators; actives 1.3% (n = 330,000); further: nearly all actives have a fitted effect of over 60% in size
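Genotoxic stress is detected as increased luminescence from luciferase-tagged ELG1 in HEK293T cells, measured with ONE-Glo after a 16 hr treatment at 37 °C.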
NPC1 prom act: qHTS Assay for NPC1 Promoter Activators | Huh7 NPC1 promoter luciferase reporter, 24 h | Potency, µM (doses to about 9.22 µM), usual class: activators | actives 2.4% (n = 320,000); further: nearly all actives have a fitted effect of over 60% in size
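Cells: Huh7 expressing luciferase under the NPC1 promoter, 1500/well. Seeded 2 h, compound added, incubated 24 h at 37 °C. Luciferase reagent, 10 min ambient, then luminescence.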
ELG1 DNA repair: qHTS screen for small molecules that inhibit ELG1-dependent DNA repair in human embryonic kidney (HEK293T) cells expressing luciferase-tagged ELG1 | HEK293T ELG1-luciferase reporter, luminescence, 16 h; DNA damage induced by 5-fluorouridine | Potency, µM (highest dose often 46.1 µM), actives largely listed as inhibitors | actives 2.3% (n = 330,000) | AID 504467, 2011; further: nearly all actives have a fitted effect of over 55% in size
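In this reporter screen, reduction of luminescence relative to DMSO vehicle indicated activity. Compounds and 5-fluorouridine were added together to 2,000 cells per well, incubated for 16 hr at 37 °C, then developed with ONE-Glo.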
FLuc modulator: qHTS profiling assay for firefly luciferase inhibitor/activator using purifed enzyme and Km concentrations of substrates (counterscreen for miR-21 project) | actives 6.9% (n = 360,000) | AID 588342, 2011 | Potency, µM (highest dose often 57.5 µM), most hits filed as inhibitors | Luciferin 4-monooxygenase (Photinus pyralis), P08659 | purified FLuc, Km substrates, luminescence inhibition; further: nearly all actives have a fitted effect of over 55% in size
Target sequence (P08659 whole entry, looked up): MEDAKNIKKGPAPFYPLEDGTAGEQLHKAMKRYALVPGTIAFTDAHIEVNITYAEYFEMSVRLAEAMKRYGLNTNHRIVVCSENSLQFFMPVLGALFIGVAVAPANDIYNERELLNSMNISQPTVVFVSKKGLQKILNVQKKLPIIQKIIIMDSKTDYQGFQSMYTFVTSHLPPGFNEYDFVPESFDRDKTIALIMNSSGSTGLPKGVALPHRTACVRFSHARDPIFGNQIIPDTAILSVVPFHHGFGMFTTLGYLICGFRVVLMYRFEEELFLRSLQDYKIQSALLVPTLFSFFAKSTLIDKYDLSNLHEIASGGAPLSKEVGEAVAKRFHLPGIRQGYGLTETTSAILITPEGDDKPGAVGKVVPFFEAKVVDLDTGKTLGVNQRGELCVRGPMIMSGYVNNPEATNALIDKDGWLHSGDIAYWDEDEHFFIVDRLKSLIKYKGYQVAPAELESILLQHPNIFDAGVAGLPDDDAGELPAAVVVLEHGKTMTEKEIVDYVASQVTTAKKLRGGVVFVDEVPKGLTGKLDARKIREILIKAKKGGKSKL
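Biochemical qHTS of compounds, final roughly 60 µM downward over six points, against 10 nM purified firefly luciferase using Km concentrations of substrates (10 uM D-luciferin, 10 uM ATP) in Tris acetate pH 7.5 buffer; luminescence output.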
SMN2 splice up: qHTS Assay for Enhancers of SMN2 Splice Variant Expression; HEK293 SMN2-luciferase splicing reporter, luminescence, 30-36 h; Potency, µM (titrated, usually from 46.1 µM), most hits filed as activators; actives 2.8% (n = 210,000); AID 1458, 2008; further: nearly all actives have a fitted effect of over 55% in size
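HEK293 cells carry an SMN2 […]–luciferase reporter in which exon 7 inclusion puts luciferase in frame. Cells were plated 10-12 h before compound addition, then incubated 30-36 h at 37C. ONE-Glo luminescence was read; sodium butyrate at 4.5 mM final served as control.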
A number is an active result; i = inactive; ? = inconclusive; nt = not tested or not shown; [ ] = another dose, or the depositor's remark. An excerpt weighted towards active compounds, which were near 9.2% of everything screened. The call rests on the fitted dose curve; in most records, active means well fitted curve in the direction sought with a large enough effect; inconclusive means small, poorly fitted or top-dose-only effect, or another doubt; inactive means no such curve, though single readings can be large; an effect the other way counts as inactive or inconclusive.

SMILES	Rab9 prom act	ELG1 genotoxic	NPC1 prom act	ELG1 DNA repair	FLuc modulator	SMN2 splice up
Cc1ccc(-c2nnc(SCc3ccccc3)o2)cc1	nt	nt	nt	nt	4.78µM	nt
Cc1ccc(/C=C/C(=O)NC(=S)Nc2ccc(S(=O)(=O)Nc3cc(C)on3)cc2)cc1	i	i	i	i	9.5µM	nt
Cc1nnc(SCC(=O)Nc2ccc(-c3nc4ccccc4s3)cc2)s1	0.35µM	2.1µM	0.79µM	?	0.27µM	1.3µM
O=C1c2ccccc2C(=O)N1CCOc1ccccc1Cl	i	i	i	i	i	nt
COc1ccc2cc(CN(CCc3ccccc3)Cc3nnnn3Cc3ccco3)c(=O)[nH]c2c1	i	i	i	?	i	i
Cn1c(CO)cnc1SCc1ccc(Cl)cc1	?	i	3.5µM	?	i	i
Oc1ccccc1/C=N/Nc1nc2ccccc2o1	i	9.2µM	i	?	1.9µM	nt
Cc1[nH]ccc(=O)c1Oc1ncc(C(F)(F)F)cc1Cl	i	i	i	i	i	i
O=C(NCCN1C(=O)S/C(=C\c2ccc(F)cc2)C1=O)c1cccc(S(=O)(=O)N2CCOCC2)c1	?	i	i	?	?	i
Cc1cccc(N2CCN(S(=O)(=O)c3c(C)noc3/C=C/N(C)C)CC2)c1C	i	i	i	i	i	nt
C=CCC1(CC=C)CCCN1C(=O)C1CCC(=O)N(CCc2ccccc2)C1 (centres undefined)	2.82µM	?	3.98µM	?	10.7µM	nt
CN1CCN(c2ccc(NC(=O)N3CCc4ccccc43)cc2)CC1	0.112µM	0.461µM	0.316µM	?	0.757µM	nt
Cc1cccc(N/C=C/C(=O)c2ccc(Cl)cc2)c1	0.35µM	?	0.56µM	?	0.67µM	nt
O=C(COc1ccc(Br)cc1)Nc1ccncc1	i	i	i	i	?	i
Cc1nc(-c2ccccc2)sc1C(=O)CSc1ccc(Cl)cc1	i	i	i	i	i	i
Cc1nc2ccccc2c2nc3ccccc3n12	i[1.84 µM]	?	i	i	?	i
O=C(Nc1ncc([N+](=O)[O-])s1)c1ccccc1Br	?	i	3.5µM	i	?	nt
CCOC(=O)c1cnc2ccc(OCC)cc2c1N1CCN(c2ccccc2)CC1	i	i	i	?	i	i
O=C(NCCc1ccccc1)c1ccc2c(c1)OCO2	?	?	?	?	0.536µM	nt
Cc1ccc(NC(=O)CCNS(=O)(=O)c2ccc3c(c2)CCC(=O)N3)cc1	i	i	i	i	i	nt
Cc1ccnc(N/N=C/c2ccco2)n1	i	?	?	?	17µM	?
Cc1nc(NC(=O)c2ccccc2)sc1-c1csc(Nc2ccc(F)cc2)n1	i	i	i	?	7.6µM	i
Cc1ccc2nc(CCl)[n+]([O-])c(-c3ccccc3)c2c1	i	i	i	i	i	nt
Cc1ccc(NC(=O)CC2CCCC2)c(Br)c1	?	?	?	?	15µM	nt
c1ccc(-c2cc3ncccc3cn2)cc1	i	?	?	?	?	nt
SMILES	Rab9 prom act	ELG1 genotoxic	NPC1 prom act	ELG1 DNA repair	FLuc modulator	SMN2 splice up
Cc1cccc(-n2ncc3c(Nc4ccc(C)c(Cl)c4)ncnc32)c1	nt	nt	nt	nt	i	nt
O=C(CN1C(=O)/C(=C/c2ccco2)SC1=S)Nc1ccc(O)c(C(=O)O)c1	i	i	i	i	?	nt
COC(=O)c1ccc(CSc2nnc3c(n2)[nH]c2ccccc23)cc1	i	i	i	i	i	nt
O=S(=O)(c1cccc(-c2csc(N/N=C/c3ccco3)n2)c1)N1CCOCC1	i	i	i	23µM	?	nt
CCn1cc(C(=O)OCC(=O)Nc2ccc(C)c(Cl)c2)c(=O)c2ccc(C)nc21	nt	nt	nt	nt	i	i
CCOc1ccc(S(=O)(=O)NCCC(=O)Nc2cccc(C(=O)OC)c2)cc1	3.16µM	i	i	?	i	nt
Cc1ccc(OCc2cc(=O)n3cc(C)sc3n2)c(NC(=O)c2ccco2)c1	nt	nt	nt	nt	i	nt
CCOC(=O)c1cnn(-c2nc(-c3ccc(C)cc3)cs2)c1C(F)(F)F	i	i	i	i	i	i
O=C(CN1C(=O)c2ccccc2S1(=O)=O)c1cccc(Br)c1	?	i	?	i	7.6µM	nt
CCN(C(=O)c1ccco1)c1nc(-c2ccc(OC)cc2)cs1	4µM	?	3.2µM	?	12µM	nt
COc1cccc(CNC(=O)CCCN2C(=O)C(c3ccccc3)Oc3cccnc32)c1OC (centres undefined)	i	i[9.26 µM]	i	i	i	nt
CCC(C)Nc1ncnc2c1cnn2-c1ccc(F)cc1 (centres undefined)	nt	nt	nt	nt	6.75µM	nt
CCOC(=O)N1CCN(S(=O)(=O)CCNC(=O)c2ccc(F)cc2)CC1	i	i	i	i	i	nt
COc1ccc(NC(=O)CSc2cn(CCNC(=O)c3ccc(OC)cc3)c3ccccc23)cc1	nt	nt	nt	nt	?	i
COc1cc(/C=C(\NC(C)=O)C(=O)Nc2cccc(O)c2)ccc1OC(C)=O	i	i	i	i	i	i
Fc1cccc(C2NN=C(c3ccccc3)S2)c1 (centres undefined)	2.8µM	2.3µM	2.2µM	?	1.1µM	11µM
CCOc1ccc(NC(=O)CSc2nc3ccccc3nc2N2CC(C)OC(C)C2)cc1 (centres undefined)	i	i	i	i	i	nt
Cc1c(C(=O)Nc2nc3ccccc3[nH]2)oc2c(Cl)cccc12	i	?	i	?	i	?
O=c1[nH]c2ccc(F)cc2[nH]c1=O	i	i	i	i	i	i
C=CC[C@@H](CC(=O)N[C@@H](CO)Cc1ccccc1)C(=O)N[C@H](COC(=O)[C@@H](CC=C)CC(=O)OC(C)(C)C)Cc1c[nH]c2ccccc12	nt	i	nt	20.6µM	nt	nt
CC(C)[C@H](NC(=O)c1ccc([N+](=O)[O-])cc1Cl)C(=O)N1CCN(C/C=C/c2ccccc2)CC1	nt	i	nt	13µM	nt	nt
O=Cc1cn(CC(=O)N2CCCCC2)c2ccccc12	i	i	i	i	i	i
Cn1c(=O)c(/C=C/c2ccc(F)cc2)nc2ccccc21	i	i	i	?	6.75µM	nt
Cc1ccc(C(=O)NCCn2cc(SCC(=O)Nc3nnc(C)s3)c3ccccc32)cc1	i	?	i	?	16.9µM	i
COc1ccc(C(=O)c2c(O)cc(-c3ccc(OC)cc3)oc2=O)cc1	i	i	i	?	16.9µM	i
COc1ccc(/C=N/OCC(=O)N(Cc2ccc(OC)cc2)c2ccccc2C(=O)O)cc1	i	i	i	i	i	i
CCCCCCCCCCCCCCCCn1cc[n+](CC(C)=O)c1	i	i	i	i	i	i

Compound activity as filed in PubChem.
